Assay outcomes deposited in PubChem BioAssay by National Center for Advancing Translational Sciences (NCATS).
BAZ2B inh = BAZ2B (human) inhibition; Q9UIF8; AlphaScreen BAZ2B-H3K14Ac peptide displacement; Potency, µM (series often up to 114 µM), without a hit: at the highest dose activity change, negative = inhibition, hits mostly inhibitors; 360,000 tested, 4.4% active; note: potency is the fitted concentration of half-maximal effect; % is set by controls: 0 for no effect and ±100 for the full control effect; nearly all actives have a fitted effect of over 60% in size
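Compounds, titrated to a top concentration of 110 uM, were incubated 30 min at room temperature with preformed BAZ2B/acetyl-K14 H3 peptide complex (50 nM each). Proximity signal was measured by AlphaScreen after 20 min with beads.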
G9a block = G9a (human) methyltransferase inhibition. G9a H3K9 monomethylation, AlphaScreen, 2 h. Potency, µM (doses to about 102 µM), for inactives: top-dose activity, negative = inhibition, most hits filed as inhibitors. 350,000 tested, 8.8% active. AID 504332. Q96KQ7; note: potency is the fitted concentration of half-maximal effect; % is set by controls: 0 for no effect and ±100 for the full control effect; nearly all actives have a fitted effect of over 75% in size
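Readings reflect AlphaScreen signal from monomethyl-H3K9 antibody detection. HMT at 20 nM; substrate b-H3K9 500 nM; cofactor SAM 20 uM; 2 h RT reaction; compounds tested as titrations in qHTS with 15 min preincubation.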
CtBP-E1A inh = blocks the CtBP interaction with E1A. AlphaScreen GST-E1A/His-CtBP binding, 1536-well; stronger effect = lower value. activity change, % (test concentration not listed). 340,000 tested, 0.49% active; in the data active = activity change below about -65%; inconclusive = mostly about -30% to -63%; note: % is set by controls: 0 for no effect and ±100 for the full control effect
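GST-E1A and His-tagged CtBP (125 nM each as 5X stock) were preincubated with pin-transferred compound for 2 h at 37 °C in the dark, then glutathione donor and nickel acceptor beads were added for 1 h before AlphaScreen reading.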
Six1-Eya2 blk = Six1/Eya2 interaction inhibition. 360,000 tested, 0.56% active. AlphaScreen GST-Six1/His-Eya2 binding, biochemical; stronger effect = lower value. activity change, % (concentration not given with the values). Q15475+O00167. AID 651725; in the data active = activity change below about -65%; inconclusive = mostly about -30% to -63%; note: % is set by controls: 0 for no effect and ±100 for the full control effect
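GST-Six1 + His-Eya2 (5X stock: 250/500 nM); Tris pH 8.0, 300 mM NaCl, 0.05% BSA, 0.02% Tween 20; GSH donor/Ni acceptor beads; 1 h 37 °C dark; AlphaScreen readout.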
HP1b binding inh = inhibitors of HP1-beta chromodomain binding to methylated histone tails; P83916; AlphaScreen HP1-beta / biotin-H3K9me3 peptide binding; Potency, µM (doses to about 114 µM), inactives show at the top dose activity change, negative = inhibition, most hits filed as inhibitors; 390,000 tested, 0.56% active; note: potency is the fitted concentration of half-maximal effect; nearly all actives have a fitted effect of over 70% in size
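AlphaScreen: HP1-beta (50 nM) preformed 30 min with biotin-H3(1-18)K9me3 peptide (50 nM) in PBS pH 7.4, 0.01% Tween-20. Compound added for 30 min at RT, then streptavidin donor/nickel chelate acceptor beads (10 ug/mL) for 30 min.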
JMJD2A Tudor = JMJD2A Tudor domain (human) inhibition. Potency, µM (highest dose often 114 µM), without a hit: at the highest dose activity change, negative = inhibition, hits mostly inhibitors. AlphaScreen JMJD2A-Tudor / H3K4me3 peptide binding. 390,000 tested, 4.4% active. O75164. AID 504339; note: potency is the fitted concentration of half-maximal effect; % is set by controls: 0 for no effect and ±100 for the full control effect; nearly all actives have a fitted effect of over 50% in size
Starred values were filed as active, the others as inactive; ! = not active in a repeat; [ ] = dose if it differs, or a comment. In the library only some 10% were active in any assay of this set; here they are far more common. Unless noted, calls come from the whole dose curve; as a rule, active = well fitted inhibition curve with a large enough effect; inconclusive = small, poorly fitted or top-dose-only effect; inactive = no such curve, though single readings can be large or run the other way.

How did CC(=O)N(C)c1ccc(N=Nc2c(C)[nH]n(-c3ccccc3)c2=O)cc1 do in these assays?
BAZ2B inh: inconclusive; G9a block: 35µM*; Six1-Eya2 blk: -9; HP1b binding inh: inconclusive; JMJD2A Tudor: inconclusive

What do the screens show for `COCCc1ccc(OC2(C)CCN(Cc3cccc(OC)c3OC)C2)cc1` (centres undefined)?
CtBP-E1A inh: 0; Six1-Eya2 blk: -2

How did COC(=O)c1ccccc1NC(=O)C1CCCN(C(=O)c2cnn(-c3ccc(F)cc3)c2-n2cccc2)C1 (centres undefined) do in these assays?
BAZ2B inh: inconclusive; G9a block: inconclusive; HP1b binding inh: -15%; JMJD2A Tudor: inconclusive

How did CC(=O)c1ccc(-c2ccc(C(=O)N3CCCc4ccccc43)o2)cc1 do in these assays?
BAZ2B inh: inconclusive; G9a block: 45µM*; CtBP-E1A inh: 19; Six1-Eya2 blk: -19; HP1b binding inh: -24%; JMJD2A Tudor: inconclusive

Results for Cc1cc(-c2c(C)[nH]n(-c3ccccc3)c2=O)n(-c2ccccc2)n1 ?
BAZ2B inh: -31%; CtBP-E1A inh: -9; Six1-Eya2 blk: -2; HP1b binding inh: 15%; JMJD2A Tudor: -17%

What do the screens show for `Cn1ccc2c(/C=C/c3ccc(F)cc3)cc3c(c21)C1CCC3C1` (centres undefined)?
CtBP-E1A inh: -1; Six1-Eya2 blk: 0

How did O=c1[nH]c(/C=C\c2cccc(O)c2)nc(O)c1[N+](=O)[O-] do in these assays?
BAZ2B inh: 5%; G9a block: -74%; CtBP-E1A inh: -2; Six1-Eya2 blk: -7; HP1b binding inh: 35%; JMJD2A Tudor: -2%

How did CC(=O)N1CCCc2cc(S(=O)(=O)NC(C(=O)NCc3ccc(C)cc3)C(C)C)ccc21 (centres undefined) do in these assays?
BAZ2B inh: -9%; G9a block: 5%; CtBP-E1A inh: 10; Six1-Eya2 blk: -1; HP1b binding inh: 39%; JMJD2A Tudor: -8%

Results for CC(=O)C1=C(O)C(=O)N(Cc2ccccc2)C1c1ccc(N(C)C)cc1 (centres undefined) ?
BAZ2B inh: -31%; Six1-Eya2 blk: 0; HP1b binding inh: 7%; JMJD2A Tudor: inconclusive

Results for Cc1ccc(N/N=C2\CCS(=O)(=O)c3sccc32)cc1 ?
BAZ2B inh: inconclusive; G9a block: 8.9µM*; CtBP-E1A inh: -12; Six1-Eya2 blk: -10; HP1b binding inh: 13%; JMJD2A Tudor: inconclusive

Results for COc1ccc(C2Nc3ccccc3C(=O)N2c2ccc(Cl)cc2)cc1COc1ccc(NC(C)=O)cc1 (centres undefined) ?
HP1b binding inh: 19%[57 µM]; JMJD2A Tudor: -24%[57.1 µM]

Results for O=C(CSc1nnc2c(n1)[nH]c1ccccc12)Nc1ccc(S(=O)(=O)Nc2ncccn2)cc1 ?
G9a block: -46%; Six1-Eya2 blk: -76*; HP1b binding inh: 69%; JMJD2A Tudor: -10%

Results for CSc1nc(NC(C)=O)nc(C)c1Cl ?
BAZ2B inh: 0%; G9a block: inconclusive; CtBP-E1A inh: -2; Six1-Eya2 blk: 3; HP1b binding inh: 40%; JMJD2A Tudor: -10%

How did CCOC(=O)c1ccc(N2C(=O)c3n[nH]c(-c4ccco4)c3C2c2cccc([N+](=O)[O-])c2)cc1 (centres undefined) do in these assays?
BAZ2B inh: 11µM*; G9a block: inconclusive; CtBP-E1A inh: 15; Six1-Eya2 blk: -26; HP1b binding inh: inconclusive; JMJD2A Tudor: inconclusive

Results for O=C(/C=C/c1ccc[nH]1)c1ccc(F)cc1 ?
BAZ2B inh: -26%; G9a block: 7%; CtBP-E1A inh: 5; Six1-Eya2 blk: 1; HP1b binding inh: 8%; JMJD2A Tudor: -23%

How did Cc1ccc(S(=O)(=O)CCc2nnc(NC(=O)c3cnccn3)s2)cc1 do in these assays?
BAZ2B inh: -2%; G9a block: inconclusive; CtBP-E1A inh: 5; Six1-Eya2 blk: -5; HP1b binding inh: 25%; JMJD2A Tudor: inconclusive

Results for O=C(Nc1ccccc1[N+](=O)[O-])c1cccc(N2C(=O)CCC2=O)c1 ?
BAZ2B inh: 15%; CtBP-E1A inh: -15; Six1-Eya2 blk: 13; HP1b binding inh: 12%; JMJD2A Tudor: -13%

What do the screens show for `Cc1ccc(CN=C(Nc2ccccc2)NC2CCCCC2)cc1`?
BAZ2B inh: 1%; G9a block: 5%; CtBP-E1A inh: -3; Six1-Eya2 blk: -4; HP1b binding inh: 25%; JMJD2A Tudor: -9%[57.1 µM]

Results for COc1ccc(N2CCN(C(=O)CCCSc3nc4ccccc4[nH]3)CC2)cc1 ?
BAZ2B inh: -26%; G9a block: 45µM*; CtBP-E1A inh: -1; Six1-Eya2 blk: -1; HP1b binding inh: 12%; JMJD2A Tudor: -17%

What do the screens show for `O=C(Nc1ccc2oc(-c3ccc(Br)cc3)nc2c1)c1cc2ccccc2o1`?
BAZ2B inh: 4%; G9a block: 4%[59 µM]; HP1b binding inh: 33%; JMJD2A Tudor: -8%

What do the screens show for `O=C(NCCc1cccs1)c1ccc(Cn2c(SCc3ccc(F)cc3)nc3cccnc32)cc1`?
BAZ2B inh: -1%; G9a block: -5%[59 µM]; HP1b binding inh: 14%; JMJD2A Tudor: -18%

What do the screens show for `Cc1cc(NC(=O)CCN2CCN(C)CC2)ccc1Br`?
BAZ2B inh: -1%; G9a block: 13%[0.501 µM]; CtBP-E1A inh: 14; Six1-Eya2 blk: -13; HP1b binding inh: 33%; JMJD2A Tudor: 89µM*

How did Cc1ccc(NC(=O)/C(C#N)=C(\N)C(Cl)(Cl)Cl)nc1 do in these assays?
BAZ2B inh: 56µM*; G9a block: inconclusive; CtBP-E1A inh: -16; Six1-Eya2 blk: inconclusive; HP1b binding inh: 16%; JMJD2A Tudor: -8%[57.1 µM]

What do the screens show for `CN(C)c1ccc(C(CNC(=O)c2ccc(C#N)cc2)c2c[nH]c3ccccc23)cc1` (centres undefined)?
BAZ2B inh: 20µM*; G9a block: 10µM*; CtBP-E1A inh: 2; Six1-Eya2 blk: inconclusive; HP1b binding inh: inconclusive; JMJD2A Tudor: 40µM*

Results for CCCOc1ccc(C(=O)CCC(=O)OCC(=O)Nc2cc(C)on2)cc1 ?
BAZ2B inh: 10%; G9a block: -25%

Results for C=CCNC(=S)/C(=C(/[O-])c1ccc([N+](=O)[O-])cc1)[n+]1ccccc1 ?
BAZ2B inh: 4%; G9a block: 45µM*; Six1-Eya2 blk: 0; HP1b binding inh: 7%; JMJD2A Tudor: -11%[11.4 µM]

How did O=C(CSc1nc2c([nH]c3ccccc32)c(=O)n1-c1cccc(C(F)(F)F)c1)N1CCCC1 do in these assays?
BAZ2B inh: -1%; G9a block: 10%[59 µM]; HP1b binding inh: 17%[57 µM]; JMJD2A Tudor: -5%

What do the screens show for `OCc1ccc(-c2nn(Cc3ccccc3)c3ccccc23)o1`?
BAZ2B inh: 40µM*; G9a block: 21µM*; CtBP-E1A inh: -9; Six1-Eya2 blk: -9; HP1b binding inh: 12%; JMJD2A Tudor: -19%

Results for CC1CCCCN1Cc1c(O)ccc2c(=O)c(-c3ccc(Cl)cc3)coc12 (centres undefined) ?
BAZ2B inh: -3%; G9a block: 9%; CtBP-E1A inh: 7; Six1-Eya2 blk: 10; HP1b binding inh: 29%; JMJD2A Tudor: 79µM*!
